One may read the AC50 as the concentration giving half of the maximal activity seen.

A short description of assay [1]: ATG_NFI_CIS: Attagene CIS-FACTORIAL HepG2 Assay for human Nuclear Factor I (NFI) (AID 2282989). To be noted: HepG2 cis-regulatory reporter, NFI response element transcription; actives raise or lower the signal. Put shortly:
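Reporter transcription driven by endogenous transcription factors in HepG2 cells; 24 h treatment. Quantitation by labelled RT-PCR fragments on capillary electrophoresis, gain- or loss-of-signal relative to DMSO.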

Assay [2] concerns the target Myc proto-oncogene protein (Homo sapiens) (UniProt P01106). Nature of the assay: ATG_Myc_CIS: Attagene CIS-FACTORIAL HepG2 Assay for human Myelocytomatosis (Myc) Proto-Oncogene Transcription Factor (AID 2282990). To be noted: HepG2, Attagene cis-reporter transcription factor activity; actives raise or lower the signal. The procedure, abridged:
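Cells of the HepG2 human liver line bear multiple cis-driven reporter transcription units. Reporter mRNA after 24 h exposure is reverse-transcribed, amplified, labelled and resolved by capillary electrophoresis, with gain- or loss-of-signal fitting relative to DMSO.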

Assay [3] can be described thus: ATG_NF_kB_CIS: Attagene CIS-FACTORIAL HepG2 Assay for human Nuclear Factor Kappa B (NF-kB) (AID 2282991). Particulars: HepG2 Attagene cis-factorial NF-kB reporter mRNA; actives raise or lower the signal. The procedure, abridged:
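HepG2, transient multi-reporter transfection, cis promoter elements (endogenous TFs). 24 h exposure. Total RNA → RT → PCR → 6-FAM label → HpaI → CE. Gain/loss vs DMSO.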

Assay [4] in a line: ATG_NRF2_ARE_CIS: Attagene CIS-FACTORIAL HepG2 Assay for human Nuclear Factor Erythroid 2 Related Factor 2 (NFR2) response to Antioxidant Response Elements (ARE) (AID 2282992).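 For AC50: reporter mRNA level measured by RT-PCR and capillary electrophoresis fluorescence.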 Particulars: HepG2 Attagene ARE/NRF2 reporter, transcription factor activity; actives raise or lower the signal. Put shortly: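 Transient MRTU transfection of HepG2; 24 h compound exposure; TriZol RNA, RT with oligo(dT), PCR, 6-FAM primer extension, HpaI cut, CE. Bidirectional fit vs DMSO.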

The nature of assay [5]: ATG_Oct_MLP_CIS: Attagene CIS-FACTORIAL HepG2 Assay for human Octamer-Binding Transcription Factor (Oct) (AID 2282993). Particulars: HepG2 Attagene cis-factorial Oct reporter, mRNA; actives raise or lower the signal. Put shortly: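 Transfected HepG2 cells, 24 h treatment. Reporter mRNA quantified by RT-PCR–capillary electrophoresis; bidirectional fitting against DMSO.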
A short description of assay [6]: BSK_3C_TissueFactor: BioMAP Diversity Plus: 3C Assay for Tissue Factor Biomarker Activity (AID 2282997). Particulars: BioMAP 3C HUVEC, tissue factor biomarker readout; actives raise or lower the signal. Put shortly: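 HUVEC were treated 24 h, then surface tissue factor measured by ELISA and fitted bidirectionally against DMSO. Parallel SRB total-protein staining assessed overt cytotoxicity at the same time point.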

Assay [7] is described as follows: BSK_3C_uPAR: BioMAP Diversity Plus: 3C Assay for Urokinase-type plasminogen activator receptor (uPAR) Biomarker Activity (AID 2282998). To be noted: BioMAP 3C HUVEC, uPAR biomarker ELISA; actives raise or lower the signal. Put shortly: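 Readout: ELISA for surface uPAR. System: human umbilical vein endothelial primary cells, 24 h after chemical exposure. Analysis: bidirectional fit, DMSO baseline.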
(In an ELISA, binding on a coated surface is turned into a signal by an enzyme label.)

Assay [8] can be described thus: BSK_4H_Eotaxin3: BioMAP Diversity Plus: 4H Assay for Eotaxin 3 Biomarker Activity (AID 2283000).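 Note: CCL26 protein level quantified by ELISA in parallel with SRB cytotoxicity check.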 To be noted: primary human endothelial cells (HUVEC); actives raise or lower the signal. Put shortly: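 Eotaxin-3 (CCL26) levels were measured by ELISA in HUVEC primary cultures 24 h post-dosing. Gain or loss of signal was fitted in both directions, with DMSO serving as baseline and negative control.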

Assay [9] concerns the target human Peroxisome Proliferator-activated Receptor alpha (PPARa), PPARA (gene 5465) (UniProt Q07869). Nature of the assay: ATG_PPARa_TRANS: Attagene TRANS-FACTORIAL HepG2 Assay for human Peroxisome Proliferator-activated Receptor alpha (PPARa) (AID 2283001; active = hit-call score of the fitted dose curve at least 0.9, where 1 is the maximum). The procedure, abridged: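 Reporter transcripts from GAL4-UAS units in transfected HepG2 were quantified 24 h after dosing. Detection used reverse transcription, PCR, fluorescent primer extension and capillary electrophoresis, with DMSO as baseline.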

Read-out in assay [10]: Intercellular Adhesion Molecule 1 (ICAM1), ICAM1 (gene 3383)
Nature of the assay: BSK_3C_ICAM1: BioMAP Diversity Plus: 3C Assay for Intercellular Adhesion Molecule 1 (ICAM1) Biomarker Activity (AID 2283003). To be noted: primary human endothelial cells (HUVEC); actives raise or lower the signal. Put shortly: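 Human vascular endothelial primary cells, 3C conditions, 24 h treatment. ICAM-1 by ELISA.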

In assay [11] the target is Retinoic acid receptor alpha (Homo sapiens) (UniProt P10276). Nature of the assay: ATG_RARa_TRANS: Attagene TRANS-FACTORIAL HepG2 Assay for human Retinoic Acid Receptor alpha (RARa) (AID 2283005; active = hit-call score of the fitted dose curve at least 0.9, where 1 is the maximum). Put shortly: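 Reporter transcripts, measured by RT-PCR with fluorescent labeling and capillary electrophoresis after 24 h dosing, reflect activity of an exogenous human RARa–GAL4 fusion in transiently transfected HepG2. Fitted for increase relative to DMSO.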
Chain of Retinoic acid receptor alpha (Homo sapiens) (P10276 whole entry, looked up, the tested form may be a part): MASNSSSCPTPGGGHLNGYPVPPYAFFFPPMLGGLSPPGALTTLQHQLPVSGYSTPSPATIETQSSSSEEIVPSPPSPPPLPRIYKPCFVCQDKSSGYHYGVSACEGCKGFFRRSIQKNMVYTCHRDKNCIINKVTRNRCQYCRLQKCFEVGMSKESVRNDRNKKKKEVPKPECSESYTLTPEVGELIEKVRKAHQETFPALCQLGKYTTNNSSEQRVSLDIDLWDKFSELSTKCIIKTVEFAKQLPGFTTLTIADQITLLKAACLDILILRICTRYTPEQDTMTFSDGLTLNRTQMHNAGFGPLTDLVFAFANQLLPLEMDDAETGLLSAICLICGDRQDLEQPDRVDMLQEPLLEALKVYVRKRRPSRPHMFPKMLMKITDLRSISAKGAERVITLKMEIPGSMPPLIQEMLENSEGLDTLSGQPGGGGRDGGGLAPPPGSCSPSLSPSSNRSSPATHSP

Assay [12] in a line: BSK_3C_Proliferation: Cell Proliferation Assessment in the BioMAP Diversity Plus: 3C Assay (AID 2283006).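 For AC50: potency may reflect either rise or fall in cell number versus DMSO.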 Particulars: primary human endothelial cells (HUVEC). Put shortly:
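Proliferation of human vascular endothelial primary cells after 48 h dosing, quantified as SRB-stained protein at 560 nm relative to DMSO.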

Assay [13] concerns the target Peroxisome proliferator-activated receptor gamma (Homo sapiens) (UniProt P37231). Nature of the assay: ATG_PPARg_TRANS: Attagene TRANS-FACTORIAL HepG2 Assay for human Peroxisome Proliferator-activated Receptor-gamma (PPARg) (AID 2283007; active = hit-call score of the fitted dose curve at least 0.9, where 1 is the maximum). The procedure, abridged: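 Multiplexed reporter transcription units in HepG2, 24 h dosing, reporter transcripts quantified by fluorescent RT-PCR and capillary electrophoresis. Increase over DMSO scored.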

The target of assay [14] is Cellular tumor antigen p53 (Homo sapiens) (UniProt P04637). Nature of the assay: ATG_p53_CIS: Attagene CIS-FACTORIAL HepG2 Assay for human p53 Transcription Factor (AID 2282994). Particulars: HepG2 p53 cis-element reporter, Attagene mRNA; actives raise or lower the signal. The procedure, abridged:
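HepG2, transient MRTU transfection (cis promoter elements, endogenous TFs); 24 h dosing; RNA isolation, RT-PCR, 6-FAM primer extension, HpaI digest, CE fluorescence; bidirectional fit vs DMSO.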

The target in assay [15] is human Peroxisome Proliferator-activated Receptor delta (PPARd), PPARD (gene 5467) (UniProt Q03181). Nature of the assay: ATG_PPARd_TRANS: Attagene TRANS-FACTORIAL HepG2 Assay for human Peroxisome Proliferator-activated Receptor delta (PPARd) (AID 2283002; active = hit-call score of the fitted dose curve at least 0.9, where 1 is the maximum). The procedure, abridged: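 Cell-based TRANS reporter: HepG2, transient MRTU transfection, 24 h exposure. Readout = reporter mRNA (RT-PCR/CE, 6-FAM). Gain-of-signal fit vs DMSO control.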
Chain of human Peroxisome Proliferator-activated Receptor delta (PPARd), PPARD (gene 5467) (Q03181 whole entry, looked up): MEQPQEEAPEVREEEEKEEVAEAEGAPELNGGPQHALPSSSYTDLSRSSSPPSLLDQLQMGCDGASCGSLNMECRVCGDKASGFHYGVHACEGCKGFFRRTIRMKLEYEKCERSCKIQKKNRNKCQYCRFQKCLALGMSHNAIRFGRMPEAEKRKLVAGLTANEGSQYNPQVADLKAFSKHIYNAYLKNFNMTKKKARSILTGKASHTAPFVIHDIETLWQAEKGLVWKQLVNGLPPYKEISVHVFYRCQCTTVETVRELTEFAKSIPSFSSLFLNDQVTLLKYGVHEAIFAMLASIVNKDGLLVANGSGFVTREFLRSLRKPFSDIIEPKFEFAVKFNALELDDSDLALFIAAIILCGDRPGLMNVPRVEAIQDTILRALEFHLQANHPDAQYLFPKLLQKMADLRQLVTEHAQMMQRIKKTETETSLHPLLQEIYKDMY

In assay [16] the target is human Retinoic Acid Receptor gamma (RARg), RARG (gene 5916) (UniProt P13631). Nature of the assay: ATG_RARg_TRANS: Attagene TRANS-FACTORIAL HepG2 Assay for human Retinoic Acid Receptor gamma (RARg) (AID 2283009; active = hit-call score of the fitted dose curve at least 0.9, where 1 is the maximum). The procedure, abridged:
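HepG2, RARg-GAL4 TRANS system, 24 h exposure; reporter mRNA by RT-PCR + CE fluorescence; increase over DMSO.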

In assay [17] the target is Nuclear receptor subfamily 1 group I member 2 (Homo sapiens) (UniProt O75469). Nature of the assay: ATG_PXR_TRANS: Attagene TRANS-FACTORIAL HepG2 Assay for human Pregnane X Receptor (PXR) (AID 2283008; active = hit-call score of the fitted dose curve at least 0.9, where 1 is the maximum). Put shortly:
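Read-out is fluorescence of labelled reporter cDNA fragments separated by capillary electrophoresis after RT-PCR and HpaI digestion. Source: HepG2 cells carrying PXR-GAL4/UAS reporter constructs, treated 24 h; activity fitted upward relative to DMSO.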

Assay [18] concerns the target human RAR-related Orphan Receptor beta (RORb), RORB (gene 6096) (UniProt Q92753). Nature of the assay: ATG_RORb_TRANS: Attagene TRANS-FACTORIAL HepG2 Assay for human RAR-related Orphan Receptor beta (RORb) (AID 2283010; active = hit-call score of the fitted dose curve at least 0.9, where 1 is the maximum). The procedure, abridged: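 In this TRANS-format test, human HepG2 cells express chimeric NR-Gal4 fusion proteins driving GAL4-UAS reporters. After 24 h dosing, reporter transcripts are measured by fluorescent RT-PCR/capillary electrophoresis, with DMSO as negative control.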

Assay [19] in a line: BSK_3C_VCAM1: BioMAP Diversity Plus: 3C Assay for Vascular cell adhesion molecule 1 (VCAM1) Biomarker Activity (AID 2282999). Particulars: BioMAP 3C HUVEC, VCAM1 ELISA, cytokine-stimulated; actives raise or lower the signal. The procedure, abridged: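 Endothelial cells from human umbilical vein are treated with test chemical. At 24 h, VCAM-1 is measured by ELISA, and responses in either direction are fitted relative to DMSO.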

Assay [20] has as its target human Retinoic Acid Receptor beta (RARb), RARB (gene 5915) (UniProt P10826). Nature of the assay: ATG_RARb_TRANS: Attagene TRANS-FACTORIAL HepG2 Assay for human Retinoic Acid Receptor beta (AID 2283004; active = hit-call score of the fitted dose curve at least 0.9, where 1 is the maximum). The procedure, abridged: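 HepG2 cells were transiently transfected with GAL4-UAS reporter units that report activity of exogenous chimeric NR-Gal4 proteins, then exposed to compound for 24 h. Reporter mRNA was quantified by RT-PCR with capillary electrophoresis fluorescence, as gain of signal over DMSO.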

Records with an inconclusive call do not appear. Some structures have more than one record in an assay (separate samples or runs), and their calls can disagree. Activity calls are given as the source filed them. Rule for the calls, unless noted: active = hit-call score of the fitted dose curve at least 0.9, where 1 is the maximum; inactive = score below 0.9.

Chain of human Peroxisome Proliferator-activated Receptor alpha (PPARa), PPARA (gene 5465) (Q07869 whole entry, looked up, the tested form may be a part): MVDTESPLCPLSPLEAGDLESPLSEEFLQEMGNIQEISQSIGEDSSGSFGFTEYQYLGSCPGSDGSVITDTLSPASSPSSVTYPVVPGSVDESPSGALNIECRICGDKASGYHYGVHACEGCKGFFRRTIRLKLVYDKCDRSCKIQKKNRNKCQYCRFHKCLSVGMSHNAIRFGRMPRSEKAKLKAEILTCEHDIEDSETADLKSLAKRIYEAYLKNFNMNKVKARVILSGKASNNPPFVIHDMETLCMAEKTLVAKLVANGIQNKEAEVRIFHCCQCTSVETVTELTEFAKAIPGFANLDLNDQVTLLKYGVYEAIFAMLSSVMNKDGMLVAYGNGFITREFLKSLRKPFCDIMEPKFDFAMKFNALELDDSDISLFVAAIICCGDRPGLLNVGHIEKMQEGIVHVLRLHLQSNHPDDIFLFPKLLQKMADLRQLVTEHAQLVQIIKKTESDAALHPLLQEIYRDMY
Chain of Peroxisome proliferator-activated receptor gamma (Homo sapiens) (P37231 whole entry, looked up): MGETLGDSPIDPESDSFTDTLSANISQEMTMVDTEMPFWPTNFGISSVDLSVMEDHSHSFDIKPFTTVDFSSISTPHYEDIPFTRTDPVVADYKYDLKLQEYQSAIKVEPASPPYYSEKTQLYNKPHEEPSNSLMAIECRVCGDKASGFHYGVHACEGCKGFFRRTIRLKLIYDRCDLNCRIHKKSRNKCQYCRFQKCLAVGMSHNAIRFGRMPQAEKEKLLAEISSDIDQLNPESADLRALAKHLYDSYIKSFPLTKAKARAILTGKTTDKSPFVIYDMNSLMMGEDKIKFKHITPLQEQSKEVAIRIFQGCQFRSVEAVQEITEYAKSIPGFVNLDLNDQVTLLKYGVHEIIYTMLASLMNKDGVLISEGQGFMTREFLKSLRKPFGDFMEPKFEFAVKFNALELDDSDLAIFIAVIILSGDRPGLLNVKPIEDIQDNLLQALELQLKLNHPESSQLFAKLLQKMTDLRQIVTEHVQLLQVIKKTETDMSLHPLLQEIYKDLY
Chain of Myc proto-oncogene protein (Homo sapiens) (P01106 whole entry, looked up): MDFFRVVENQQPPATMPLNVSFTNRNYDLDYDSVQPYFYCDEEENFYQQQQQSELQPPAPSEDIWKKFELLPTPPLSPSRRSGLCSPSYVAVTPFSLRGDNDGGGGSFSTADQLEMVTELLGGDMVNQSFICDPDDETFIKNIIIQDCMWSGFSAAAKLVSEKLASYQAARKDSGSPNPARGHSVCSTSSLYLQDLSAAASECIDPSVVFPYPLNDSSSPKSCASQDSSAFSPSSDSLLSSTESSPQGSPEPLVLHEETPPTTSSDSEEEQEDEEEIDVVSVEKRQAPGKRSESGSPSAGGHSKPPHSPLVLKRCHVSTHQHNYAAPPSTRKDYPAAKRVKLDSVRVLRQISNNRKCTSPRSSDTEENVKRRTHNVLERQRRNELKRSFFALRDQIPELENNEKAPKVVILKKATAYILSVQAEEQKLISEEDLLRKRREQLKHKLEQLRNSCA
Chain of human Retinoic Acid Receptor gamma (RARg), RARG (gene 5916) (P13631 whole entry, looked up, the tested form may be a part): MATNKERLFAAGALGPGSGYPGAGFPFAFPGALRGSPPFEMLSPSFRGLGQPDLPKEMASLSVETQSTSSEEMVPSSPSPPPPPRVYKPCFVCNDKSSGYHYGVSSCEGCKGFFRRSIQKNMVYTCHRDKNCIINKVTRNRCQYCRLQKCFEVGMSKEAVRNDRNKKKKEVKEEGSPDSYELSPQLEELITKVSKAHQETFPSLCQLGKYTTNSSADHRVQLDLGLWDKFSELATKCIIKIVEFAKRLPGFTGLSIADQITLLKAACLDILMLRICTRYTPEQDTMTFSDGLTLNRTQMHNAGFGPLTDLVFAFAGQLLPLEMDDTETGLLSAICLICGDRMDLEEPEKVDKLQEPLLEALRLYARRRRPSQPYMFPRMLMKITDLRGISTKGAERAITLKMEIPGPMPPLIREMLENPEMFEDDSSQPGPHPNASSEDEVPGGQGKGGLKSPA
Chain of Nuclear receptor subfamily 1 group I member 2 (Homo sapiens) (O75469 whole entry, looked up, the tested form may be a part): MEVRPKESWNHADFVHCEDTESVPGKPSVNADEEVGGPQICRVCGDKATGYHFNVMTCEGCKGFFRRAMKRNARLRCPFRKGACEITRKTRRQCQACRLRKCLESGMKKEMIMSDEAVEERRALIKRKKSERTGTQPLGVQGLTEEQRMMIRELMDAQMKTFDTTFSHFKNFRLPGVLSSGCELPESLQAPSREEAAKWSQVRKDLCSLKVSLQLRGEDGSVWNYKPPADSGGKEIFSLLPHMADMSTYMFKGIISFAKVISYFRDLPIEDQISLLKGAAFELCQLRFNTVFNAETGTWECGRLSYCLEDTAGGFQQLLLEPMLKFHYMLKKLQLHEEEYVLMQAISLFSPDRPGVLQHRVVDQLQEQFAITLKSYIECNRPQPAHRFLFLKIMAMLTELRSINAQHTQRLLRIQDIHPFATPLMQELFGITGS
Chain of human RAR-related Orphan Receptor beta (RORb), RORB (gene 6096) (Q92753 whole entry, looked up, the tested form may be a part): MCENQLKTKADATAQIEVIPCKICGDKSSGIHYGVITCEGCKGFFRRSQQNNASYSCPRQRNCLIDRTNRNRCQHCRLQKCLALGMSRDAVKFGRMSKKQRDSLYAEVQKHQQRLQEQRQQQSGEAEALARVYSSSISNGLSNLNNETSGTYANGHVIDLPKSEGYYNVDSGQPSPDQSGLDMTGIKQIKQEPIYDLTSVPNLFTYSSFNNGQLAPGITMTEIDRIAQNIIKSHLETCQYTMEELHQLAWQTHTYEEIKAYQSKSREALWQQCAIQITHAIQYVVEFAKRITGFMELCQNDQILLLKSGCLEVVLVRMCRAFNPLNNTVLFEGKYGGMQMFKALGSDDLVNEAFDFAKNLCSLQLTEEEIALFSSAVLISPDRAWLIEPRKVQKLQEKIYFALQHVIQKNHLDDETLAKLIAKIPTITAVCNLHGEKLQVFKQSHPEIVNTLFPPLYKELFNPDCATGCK
Chain of Cellular tumor antigen p53 (Homo sapiens) (P04637 whole entry, looked up): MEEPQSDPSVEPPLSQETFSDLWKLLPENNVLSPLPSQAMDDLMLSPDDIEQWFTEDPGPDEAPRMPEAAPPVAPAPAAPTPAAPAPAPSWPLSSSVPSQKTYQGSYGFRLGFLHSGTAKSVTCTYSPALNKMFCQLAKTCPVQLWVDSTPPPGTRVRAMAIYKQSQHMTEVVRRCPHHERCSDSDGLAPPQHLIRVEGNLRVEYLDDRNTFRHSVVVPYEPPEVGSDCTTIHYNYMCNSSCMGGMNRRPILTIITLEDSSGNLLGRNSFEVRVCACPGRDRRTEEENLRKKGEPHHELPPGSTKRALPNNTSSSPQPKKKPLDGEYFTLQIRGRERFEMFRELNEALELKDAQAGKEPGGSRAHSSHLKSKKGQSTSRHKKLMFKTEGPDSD
Chain of human Retinoic Acid Receptor beta (RARb), RARB (gene 5915) (P10826 whole entry, looked up, the tested form may be a part): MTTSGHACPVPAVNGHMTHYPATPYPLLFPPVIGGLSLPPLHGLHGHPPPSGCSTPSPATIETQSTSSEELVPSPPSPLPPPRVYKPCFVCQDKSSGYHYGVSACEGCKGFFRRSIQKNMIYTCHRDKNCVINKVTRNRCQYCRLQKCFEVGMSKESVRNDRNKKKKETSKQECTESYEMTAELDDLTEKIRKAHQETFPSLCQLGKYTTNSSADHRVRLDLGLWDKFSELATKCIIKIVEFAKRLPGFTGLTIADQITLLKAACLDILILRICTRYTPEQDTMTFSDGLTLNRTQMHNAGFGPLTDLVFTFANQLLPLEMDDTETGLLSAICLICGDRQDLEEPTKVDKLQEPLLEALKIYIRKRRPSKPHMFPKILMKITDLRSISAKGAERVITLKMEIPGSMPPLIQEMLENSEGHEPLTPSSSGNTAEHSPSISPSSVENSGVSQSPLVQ

For the compound `COc1cc(OC)nc(NC(=O)NS(=O)(=O)Nc2ccccc2C(=O)N(C)C)n1`, the compound was called inactive in assay [1], in [2], in assay [3], in assay [4], in assay [5] and in assay [6]. The outcome in [7], in assay [8], in [9], in assay [10], in assay [11] and in assay [12] was inactive. For the same compound, the outcome in assay [13] was inactive.

Turning to `CC(C)CCOCCC(C)C`, the call in assay [1], in assay [2], in [3], in assay [4], in assay [5] and in [14] was inactive. In assay [11], the compound was called inactive.

As to `FC(F)(F)C1(F)C(F)(F)C(F)(F)C(F)(F)C(F)(C(F)(F)F)C1(F)F` (configuration not stated), the result in assay [1], in assay [2], in assay [3], in assay [4], in [5] and in assay [9] was inactive. In addition, the call in assay [15], in [11] and in assay [16] was inactive.

With `O=S(=O)(O)c1ccccc1`, the compound was called inactive in assay [1], in assay [2], in assay [3], in [4], in assay [5] and in assay [9]. Besides, the call in assay [13], in [17], in assay [16] and in [18] was inactive.

`N=C(N)c1ccc(OCCCCCOc2ccc(C(=N)N)cc2)cc1`: the call in [1], in assay [2], in [6], in assay [19], in assay [8] and in assay [9] was inactive. Moreover, the compound was classed as inactive in assay [15] and in assay [10]. The AC50 in assay [3] was 87.5 µM (active); in [4], 0.732 µM (active); in [5] it was 34.4 µM (active); in assay [7], 7.78 µM (active); in [12] it was 5.13 µM (active).

Consider `CCCCCCCCCCCCCCC`, for which the compound was called inactive in assay [1], in [2], in assay [3], in [4], in assay [5] and in [6]. The outcome in assay [7], in assay [8], in assay [15], in assay [10] and in assay [12] was inactive.

Consider `OCC(CO)(CBr)CBr`, for which the result in assay [1], in assay [2], in [3], in assay [4], in [5] and in assay [6] was inactive. Besides, the outcome in [7], in [19], in [8], in assay [10] and in assay [12] was inactive.

As for `CC(C)(c1ccc(Oc2ccc(N)cc2)cc1)c1ccc(Oc2ccc(N)cc2)cc1`, the call in assay [1], in [2], in [3], in assay [5], in assay [14] and in [15] was inactive. Further, the AC50 is 3.71 µM (active) in assay [4], 1.69 µM (active) in assay [13] and 2.28 µM (active) in [17].

As to `Oc1cccc2c(O)cccc12`, the call in assay [1], in assay [2], in assay [3], in assay [5], in [9] and in assay [15] was inactive. Moreover, the result in assay [17] and in assay [18] was inactive. In addition, the AC50 in assay [4] is 8.25 µM (active); in [13], 48.4 µM (active).

With `CN(CCO)S(=O)(=O)C(F)(F)C(F)(F)C(F)(F)C(F)(F)C(F)(F)C(F)(F)C(F)(F)C(F)(F)F`, the compound was called inactive in assay [1], in assay [2], in assay [3], in assay [4], in [5] and in assay [6]. Further, the result in [7], in assay [19], in [8], in assay [15], in assay [10] and in assay [20] was inactive. Besides, the compound was classed as inactive in [11], in assay [12], in assay [13], in assay [17], in assay [16] and in assay [18]. In addition, the AC50 in assay [12] is 0.662 µM (active).

Source of the values: PubChem BioAssay (EPA / NIEHS).
